According to PubChem BioAssay AID743269 (The Scripps Research Institute Molecular Screening Center, 2014):
The whole screen tested about 370,000 compounds, of which about 2,400 (0.65%) were called active. This excerpt belongs to a sample that is enriched for actives. Unmarked numbers belong to inactive results.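 The calls were made as follows: active = inhibition above the screen-wide mean plus 3 SD (cut at about 13% in these data); inactive = the rest.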

test system: HIV-1 integrase (with human LEDGF/p75); assay: blockers of LEDGF/p75-dependent integrase strand transfer – biochemical, TR-FRET, high throughput, primary screen (AID 743269); details: TR-FRET IN-LEDGF/p75 DNA integration, Eu/Cy5; at 3.7 µM; active compounds read high;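 also: signal is the Cy5 over europium emission ratio at 671 and 618 nm; 0% = plate median of compound wells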

| SMILES | inhibition |
| --- | --- |
| COc1ccc(C2C(C#N)=C(N)Oc3n[nH]c(C)c32)cc1CN1CCN(c2ccc(F)cc2)CC1 (configuration not stated) | 6.04% |
| Cc1sc2nc(SCC(=O)c3ccc(O)c(O)c3)n(Cc3ccco3)c(=O)c2c1C | 34.8% (active) |
| COCc1cc(C)nc2sc3c(=O)n(-c4cccc5ccccc45)nnc3c12 | 18.6% (active) |
| COc1ccc(CCC(C)N2CCc3ccccc3C2)cc1 (configuration not stated) | 0% |
| COC(=O)C[C@H]1CC[C@H]2[C@H](COc3ccc(NC(=O)C4CC4)cc3C(=O)N2C)O1 | 2.4% |
| Oc1c(C=Nc2cccc3nsnc23)ccc2ccccc12 | 25.6% (active) |
| C=CC1=C(C(=O)O)N2C(=O)[C@@H](NC(=O)/C(=N/OCC(=O)O)c3csc(N)n3)[C@H]2SC1 | 63.4% (active) |
| Cc1cc(C)nc(NC(=S)N2CCN(c3ccc(C(F)(F)F)cn3)CC2)c1 | 4.81% |
| CSc1ccc(-c2c(C#N)c(N)nc3c2c(C)nn3-c2ccccc2)cc1 | -1.93% |
| CCOC(=O)N1CCN(C(=O)C[C@H]2C[C@@]3(C(=O)OC)C(=C[C@H](C(C)(C)C)O[C@@H]3C)N(Cc3ccc(Cl)cc3Cl)C2=O)CC1 | -2.55% |
| O=C(NC1CCC1)c1ccc(C#CC2CC2)cn1 | 0.75% |
| Cc1cc(C(=O)N/N=C/c2ccc(O)c([N+](=O)[O-])c2)c(C)n1-c1ccc(F)cc1 | 18.1% (active) |
| CCCn1c(C)cc(-c2csc(NC(=O)CCc3nc4ccccc4c(=O)[nH]3)n2)c1C | 5.25% |
| COc1cccc(CNC(=O)C2CCCN(c3nc4ccccc4o3)C2)c1OC (configuration not stated) | 3.24% |
| O=C(O)CCC(=O)Nc1ccc(N2CCOCC2)cc1 | 17.1% (active) |
| CC(=O)O[C@H]1CC[C@@]2(C)[C@@H](CC[C@@H]3[C@@H]2CC[C@]2(C)[C@@H](C(C)(C)O)C[C@@H]32)C1 | 0.72% |
| C=CCn1c(SCC(=O)CC(=O)OCC)nc2cc(C(=O)N3CCC(C(N)=O)CC3)ccc2c1=O | -1.71% |
| CCCNC(=O)CSc1nc(Cc2ccccc2)nc2ccccc12 | -2.65% |
| Cc1ccc(C(=O)C2CCN(CC(=O)NCCC(C)C)CC2)cc1 | 0.16% |
| C=C1C(C(C)C)N(C)C2=NC(c3ccccc3)CC(=O)N12 (configuration not stated) | 1.74% |
| O=C1OC(NC(=O)c2ccccc2)C(N2CCOCC2)=C1Cl (configuration not stated) | 1.92% |
| OC(c1ccccc1)C(CN1CCOCC1)c1ccccc1 (configuration not stated) | 2.05% |

| SMILES | inhibition |
| --- | --- |
| Cc1cccc(NC(=O)C[C@H]2CC[C@H]3[C@@H](COc4ccc(NC(=O)Nc5ccccc5)cc4C(=O)N3C)O2)c1 | 1.61% |
| Cc1cc(NS(=O)(=O)c2ccc(NC(=O)CSc3nnc(SCc4ccc(F)cc4)s3)cc2)nc(C)n1 | -3.91% |
| Cc1ccccc1CN1CCCCC(NC(=O)c2cccc(C#N)c2)C1=O (configuration not stated) | -3.73% |
| O=C(CSc1nc2c(c(=O)[nH]1)CCCC2)N1CCCCC1 | 3.68% |
| O=C(OCC#CCSc1nnc(-c2ccco2)o1)c1ccc(F)cc1 | -2.28% |
| O=C(CCCCCN1C(=O)C2C3C=CC(C3)C2C1=O)Nc1ccccn1 (configuration not stated) | 1.71% |
| O=C(CN(C(=O)c1csnn1)c1cccc(Cl)c1)NC1CCCC1 | 27.8% (active) |
| COc1ccc(C#CCNCc2ccc(OC)cc2OC)cc1 | -3.69% |
| CCCCOCCCNC(=O)C[C@H]1C[C@@]2(C(=O)OC)C(=C[C@H](COCc3ccccc3)O[C@@H]2C)N(Cc2cccc3ccccc23)C1=O | -2.14% |
| COc1ccc(C2Nc3ccccc3C(=O)N2Cc2cccs2)cc1COc1c(C)cccc1C (configuration not stated) | -0.72% |
| Cc1nc(SCC(=O)c2ccccc2)c([N+](=O)[O-])[nH]1 | -5.1% |
| COCc1cc(C)nc2sc(C(=O)NC3CCCCC3)c(N)c12 | 0.63% |
| Cc1ccc(/C=N/NC(=O)c2sccc2OCc2ccc(F)cc2)cc1 | -2.37% |
| Cc1c[nH]c2cccc(-c3ccc(Cl)cc3)c12 | 4.29% |
| O=C(Nc1cccc(Cl)c1)OC1CC2CC1[C@H]1CCCCN1[C@H]2Cc1ccccc1 (some centres not stated) | -1.12% |
| CC(C(=O)Nc1ccc(S(=O)(=O)N2CCCC2)cc1)N(C)Cc1ccc(F)cc1 (configuration not stated) | -5.41% |
| C=CCN1C(=O)[C@H](CC(=O)NCCCN2CCCC2=O)[C@@]2(C(=O)OCC)CCCC=C12 | -3.27% |
| CCOC(=O)C1=C(C)c2ccccc2OC1C(=O)OCC (configuration not stated) | 0.5% |
| CC1(C(=O)NS(=O)(=O)c2ccccc2)CCN1C(=O)Cc1ccc(-c2ccccc2)cc1 (configuration not stated) | 19.2% (active) |
| CC(C)(C)NC(=O)C(c1cccnc1)N(C(=O)c1cnco1)c1ccc(C(C)(C)C)cc1 (configuration not stated) | 0.93% |
| O=C(Nc1nnc(-c2ccccc2)o1)c1cccc(S(=O)(=O)N2CCOCC2)c1 | 4.42% |
| Cc1ccc(CSc2nnc(SCC(=O)NN=Cc3cc(Br)ccc3F)s2)cc1 | 3.4% |

| SMILES | inhibition |
| --- | --- |
| CCOc1ccc(Oc2c(Cl)cnn(-c3ccc(C)cc3)c2=O)cc1 | -2.65% |
| O=C(OC1CC2CC1[C@H]1CCCCN1C2=O)N1CCOCC1 (some centres not stated) | -2.09% |
| Cc1cc2c(c(=O)n1Cc1ccco1)C(c1ccccc1)C(C#N)=C(N)O2 (configuration not stated) | 42.2% (active) |
| O=C(NC1CCCCC1)N1CCc2[nH]c3ccccc3c2C1 | 35.1% (active) |
| Cn1c(-c2ccc(F)cc2)cnc1SCC(=O)NNC(=O)Cc1ccccc1 | -1.96% |
| CCOC(=O)c1ccc(NC(=O)c2c(NCc3ccccc3)[nH]c(=O)[nH]c2=O)cc1 | 2.44% |
| O=C(CSc1nnc2c(n1)[nH]c1ccccc12)NC1CCCCC1 | 4.55% |
| COC(=O)[C@]12C[C@H](CC(=O)NCCCN3CCCC3=O)C(=O)N(CCc3ccc(OC)c(OC)c3)C1=C[C@H](COCc1ccccc1)O[C@@H]2C | -3.08% |
| Cc1cccc(C(=O)Nc2c(-c3ccc(F)cc3)nc3ncccn23)c1 | 1.19% |
| COc1ccc(S(=O)(=O)N2CCCCC2)cc1C(=O)NC1CCS(=O)(=O)C1 (configuration not stated) | 19.8% (active) |
| Clc1ccc(C2=CSC3=Nc4cccc5cccc(c45)N23)cc1 | 37.2% (active) |
| O=C(NCc1ccco1)C1CCCN(S(=O)(=O)c2ccc(Cl)s2)C1 (configuration not stated) | -0.9% |
| O=C(CSc1nnc(-c2ccccn2)n1-c1ccc(Cl)cc1)Nc1ccccc1-c1ccccc1 | -2.85% |
| CC1(OC(=O)C2CCCC2)C(=O)C=C2C=C(c3ccc(C#N)cc3)OC=C2C1=O (configuration not stated) | 13.4% (active) |
| Cc1sc2ncnc(SCC(=O)Nc3ccc(CN4CCCC4)cc3)c2c1C | -2.64% |
| c1cncc(CNc2ccnc(-c3ccc4c(c3)OCO4)n2)c1 | 2.55% |
| Cc1cc(C)n2ncc(C(=O)Nc3ccc4c(c3)OCCO4)c2n1 | 1.44% |
| O=S(=O)(Nc1ccc(O)c2ccccc12)c1ccc(OC(F)(F)F)cc1 | 16.5% (active) |
| COc1ccc(-c2c(C(C)=O)c(C)nc3sc4c(=O)n(-c5ccc(C)cc5)nnc4c23)cc1 | -0.97% |
| COc1ccc(Cn2cc(COC(=O)N(C)Cc3ccccc3)nn2)cc1 | 2.21% |
| CCOC(=O)C1(Cc2ccccc2)CCN(Cc2cn(C(C)=O)c3ccccc23)CC1 | -1.3% |
| CCOc1ccc(-n2c(SCC(=O)Nc3cc(C)c(NC(=O)c4ccccc4)cc3OC)nnc2-c2cccs2)cc1 | 1.97% |

| SMILES | inhibition |
| --- | --- |
| C[C@H]1CCC/C=C/C(=O)c2c(O)cc(O)cc2CC(=O)O1 | -2.09% |
| CC(=O)c1cc(-c2ccc3ccccc3c2)c(=O)n2c1CCC2 | 0.07% |
| Cc1ccccc1NC(=O)C1CCN(c2ncccn2)CC1 | -1.73% |
| Cc1cc(=O)[nH]c(SCC(=O)Nc2ccc(Cl)cc2C)n1 | 0.96% |
| Cc1cc(C)c2nc(-c3ccco3)cc(C(=O)O)c2c1 | 57.2% (active) |
| Cc1csc(=O)n1CCC(=O)OCC(=O)Nc1ccc(N2CCOCC2)cc1 | 1.07% |
| CC1C(=O)N(Cc2cn(Cc3ccco3)nn2)CCS(=O)(=O)N1Cc1ccc(-c2cccc(CO)c2)cc1 (configuration not stated) | 1.97% |
| COc1ccc2c(c1)CN1CN(CCc3ccccc3)S(=O)(=O)CC21 (configuration not stated) | 3.16% |
| Cc1ccc(-c2nnc(SCC(=O)Nc3ccc(Oc4ccccc4)cc3)n2Cc2ccco2)cc1 | -1.74% |
| COc1ccc(CN2C(=O)N3Cc4cc(OC)ccc4C3CS2(=O)=O)cc1 (configuration not stated) | 0.03% |
| Cc1ccc2c(c1)N(CC(=O)N1CCCc3ccccc31)C(=O)C(C)O2 (configuration not stated) | 4.28% |
| CC(=O)OCC1(O)CC23CCC4c5ccoc5CCC4(C)C2CCC1C3 (configuration not stated) | 36.9% (active) |
| O=C(Nc1nc2ccc(Cl)cc2s1)c1cc(-c2ccc(Cl)cc2)nc2ccccc12 | 6.18% |
| CCCOc1ccc(Oc2c(Cl)cnn(Cc3cccc4ccccc34)c2=O)cc1 | -4.41% |
| Oc1cccc(/C=N/Nc2ccc(Cl)nn2)c1O | 18.5% (active) |
| Cc1ccc(S(=O)(=O)/N=C(/Nc2ccc3[nH]c(=O)[nH]c3c2)c2ccccc2)cc1 | -0.12% |
| COc1ccc(Cn2cc(CN3CCS(=O)(=O)N(Cc4ccc(-c5cccc(Cl)c5)cc4)C(C)C3=O)nn2)cc1 (configuration not stated) | 79.8% (active) |
| O=C(NC1CCCC1)C1CSCCS(=O)(=O)N1Cc1ccccc1 (configuration not stated) | 0.83% |
| O=C(Nc1ccc(Br)cc1)OCCN1C(=O)CCC12CCC(c1ccccc1)CC2 (configuration not stated) | -0.45% |
| Cc1cc(Oc2ccc(Cl)cc2)nc(SCC(=O)c2ccccc2)n1 | 35.9% (active) |
| CCOc1ccc(NC(=O)c2cccc3c2C(=O)N(CC2CCCO2)C3)cc1 (configuration not stated) | 0.61% |
